High-throughput results: PubChem BioAssay, The Scripps Research Institute Molecular Screening Center
A selection: hits, their analogues and other compounds. The true share with any hit is near 4.8%.
DAX1 inh-1: NR0B1 (DAX1) inhibition; P51843; actives 0.99% (n = 340,000); inhibition, % at 6.75 µM; HEK293 Gal4-DAX1 luciferase reporter, luminescence;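 active means inhibition above the mean over all tested compounds plus 3 SD, cut at about 4.2% in these data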;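 further: 0% = DAX1-transfected cells with DMSO and 100% = empty-vector control cells with DMSO; inhibition shows as a rise in luminescence from relieved DAX1 repression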
Target sequence (P51843 207-470 limits assumed): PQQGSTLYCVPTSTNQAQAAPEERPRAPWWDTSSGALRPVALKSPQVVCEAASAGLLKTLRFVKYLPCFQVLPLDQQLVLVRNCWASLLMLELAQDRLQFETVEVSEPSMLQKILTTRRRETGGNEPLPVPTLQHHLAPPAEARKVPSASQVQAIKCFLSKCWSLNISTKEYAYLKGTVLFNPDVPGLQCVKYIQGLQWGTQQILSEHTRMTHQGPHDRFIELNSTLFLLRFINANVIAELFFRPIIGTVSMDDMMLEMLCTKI
ssDAF12 agonist: S. stercoralis DAF-12 activation, primary screen. HEK293 ssDAF-12/GRIP1 lit1-tk-luc reporter, luminescence; % of 3 µM dafachronic acid response. activation, % at 6.8 µM. actives 1% (n = 370,000);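 active means activation above the mean over all tested compounds plus 3 SD, cut at about 0.9% in these data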;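 further: 0% = DMSO-only wells and 100% = 3 µM delta7-dafachronic acid wells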
DAX1 inh-2: blocks DAX1 repression of SF-1 activated StAR promoter | HEK293T StAR-luciferase reporter, SF-1/DAX-1 repression relief | inhibition, % at 6.8 µM | actives 1.1% (n = 370,000);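 active means inhibition above the mean over all tested compounds plus 3 SD, cut at about 3.6% in these data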;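 further: 0% = DAX-1 cells with DMSO and 100% = cells lacking DAX-1 with DMSO; higher inhibition means more luminescence from relief of DAX-1 repression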
SMARCA2 act: increases SMARCA2 function in MMTV reporter cells; MG213 cells, MMTV-luciferase reporter, dexamethasone, overnight; activation, % at 9.1 µM; actives 1% (n = 370,000); in the data active means activation above about 7.8%;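 further: 0% = vehicle wells and 100% = reference activator wells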
hgDAF-12 ag: hgDAF-12 agonism, primary luciferase screen. HEK293 GAL4-hgDAF12 UAS-luciferase reporter, agonist luminescence; normalized to butyrate control. activation, % at 6.8 µM. actives 1.8% (n = 370,000). AID 687014;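 active means activation above a cutoff set at the mean of all screened compounds plus 3 SD, cut at about 10% in these data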;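 further: 0% = DMSO wells and 100% = sodium butyrate wells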
hcDAF-12 act: H. contortus DAF-12 activation, primary screen; HEK293 hcDAF-12 lit1-tk-luc reporter, luminescence; 0% DMSO, 100% Δ7-dafachronic acid; activation, % at 6.8 µM; actives 1.4% (n = 370,000); AID 652067;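 active means activation above the mean of all tested compounds plus 3 SD, cut at about 5.5% in these data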;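 further: 100% = response to 3 µM Δ7-dafachronic acid high control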
DAX1 inh confirm: confirmation of human DAX1 (NR0B1) inhibitors. HEK293T StAR-promoter luciferase reporter, SF-1/DAX-1 repression. inhibition, % at 6.8 µM. shares compounds with DAX1 inh-2. actives 87% (n = 2,400);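 active means inhibition above the average of every tested compound plus 3 SD, cut at about 3.8% in these data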;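 further: 0% = DAX-1 cells with DMSO and 100% = no DAX-1 control cells with DMSO; active compounds raise luminescence by relieving repression of the StAR reporter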
Target sequence (P51843 whole entry, looked up): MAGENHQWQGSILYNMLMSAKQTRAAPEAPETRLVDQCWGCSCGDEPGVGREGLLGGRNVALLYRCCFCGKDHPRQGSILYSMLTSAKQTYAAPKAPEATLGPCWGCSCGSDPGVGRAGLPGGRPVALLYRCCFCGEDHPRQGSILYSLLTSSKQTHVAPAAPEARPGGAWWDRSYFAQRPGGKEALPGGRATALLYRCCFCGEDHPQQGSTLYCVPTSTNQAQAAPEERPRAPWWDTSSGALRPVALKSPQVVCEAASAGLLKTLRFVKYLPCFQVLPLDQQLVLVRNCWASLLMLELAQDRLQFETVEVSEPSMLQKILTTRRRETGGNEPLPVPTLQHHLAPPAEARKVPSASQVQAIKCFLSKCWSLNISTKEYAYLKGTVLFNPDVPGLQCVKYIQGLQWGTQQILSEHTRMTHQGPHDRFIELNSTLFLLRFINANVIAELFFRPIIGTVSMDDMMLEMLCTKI
SF1 AF2mut Luc: nonselective inhibitor or artifact in SF-1 mutant DAX1 counter-screen; AID 652136; HEK293 StAR-luciferase, SF-1 AF2 mutant, luminescence; shares compounds with DAX1 inh-2; inhibition, % at 6.8 µM; actives 78% (n = 2,400);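 active means inhibition above the mean of all tested compounds plus 3 SD, cut at about 3% in these data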;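 further: 0% = DAX-1 transfected cells with DMSO and 100% = cells without DAX-1 with DMSO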
SMARCA2 act conf: SMARCA2 activation, confirmation screen; actives 30% (n = 3,500); MG213 cells, MMTV-luciferase with dexamethasone, luminescence, overnight; MG213 cells expressing E1A, Rb sequestered; DMSO wells 0%, reference activator 100%; activation, % at 9.1 µM; shares compounds with SMARCA2 act;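 active means activation above its plate's cutoff, the mean activation of tested wells plus 3 SD, cut at about 7.9% in these data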
VP16 Luc act: GAL4-VP16 reporter activation counter-screen; shares compounds with SMARCA2 act; HEK293 GAL4-VP16 pG5luc reporter, luciferase luminescence; scaled: DMSO wells 0%, SAHA wells 100%; activation, % at 9.1 µM; actives 41% (n = 3,500);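 active means activation above the solvent-only control well mean plus 3 SD, averaged across control plates, cut at about 5.2% in these data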
LXR ag: LXR-beta agonism as hcDAF-12 counter-screen | shares compounds with hcDAF-12 act | HEK293 Gal4-LXR tk-luc reporter, luminescence, 24 h; normalized: DMSO 0%, positive control 100% | activation, % at 6.8 µM | 3,400 tested, under 10 active;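 active means mean percent activation of the reporter above a cutoff set as the average over tested compounds plus their standard deviation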
hcDAF12 ag: hcDAF-12 agonism, confirmation assay | shares compounds with hcDAF-12 act | activation, % at 6.8 µM | HEK293 hcDAF-12 lit1-tk-luc reporter, luminescence; % of Δ7-dafachronic acid response | actives 61% (n = 3,400) | AID 743032;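 active means mean activation across triplicate tests above the threshold derived from the earlier primary screen, cut at about 5.5% in these data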;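 further: 0% = DMSO only wells and 100% = 3 µM Δ7-dafachronic acid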
hgDAF12 conf: confirmation of H. glycines DAF-12 agonists. shares compounds with hgDAF-12 ag. HEK293 GAL4-hgDAF12 luciferase reporter, agonist mode; percent of butyrate response. activation, % at 6.8 µM. actives 80% (n = 3,300). AID 743050;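 active means mean activation over triplicate wells above the hit cutoff derived from the earlier primary screen, cut at about 11% in these data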;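 further: 0% = DMSO low control and 100% = 2 mM sodium butyrate high control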
LXR ag 2: LXR-beta agonism as DAF-12 counter-screen. 3,300 tested, under 10 active. activation, % at 6.8 µM. shares compounds with hgDAF-12 ag. HEK293 Gal4-LXR luciferase reporter, 24 h;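 active means mean activation of the triplicate above a set limit carried over from the primary screen, none filed active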
* = called active by the depositor; / = not tested or not shown.

SMILES	DAX1 inh-1	ssDAF12 agonist	DAX1 inh-2	SMARCA2 act	hgDAF-12 ag	hcDAF-12 act	DAX1 inh confirm	SF1 AF2mut Luc	hgDAF12 conf	LXR ag 2	others
O=C1C(c2cc(=O)c3ccccc3[nH]2)=C(O)c2ccccc21	3.2	1.6*	4.6*	3.5	21.1*	10.3*	16.4*	8.0*	18.3*	0.8	LXR ag=1.1;hcDAF12 ag=8.1*
Clc1ccc(OCc2cn3cccnc3n2)c2ncccc12	0.2	-0.3	1.0	0.0	1.9	1.1	/	/	/	/
CCc1cc(C(=O)Nc2ncccc2O)sc1C	-1.3	0.6	20.2*	3.2	20.0*	6.4*	21.4*	9.0*	24.6*	0.8
O=C(Nc1ccccn1)c1cccc(S(=O)(=O)N2CCOCC2)c1	1.5	-1.0	0.7	0.7	-0.5	-0.7	/	/	/	/
Brc1ccc(NCc2nnc3n2CCCCC3)cc1	-0.1	-1.3	-0.2	0.1	-0.9	1.7	/	/	/	/
CCS(=O)(=O)Nc1cccc(C2=NN(S(=O)(=O)c3ccc(C)cc3)C(c3cccs3)C2)c1 (configuration not stated)	-1.2	-1.9	0.1	-1.3	2.8	-2.7	/	/	/	/
Cc1ccnc(NC(=O)c2oc3ccccc3c2C)c1	-0.1	3.0*	10.5*	4.3	22.1*	19.9*	9.2*	3.7*	19.6*	1.4	LXR ag=1.7;hcDAF12 ag=15.1*
COc1ccc(NC(=O)N(CCc2c(C)[nH]c3ccccc23)Cc2cccs2)cc1OC	/	-1.2	-2.7	-6.1	0.8	-1.7	/	/	/	/
COc1ccc2cc3cc(C(=O)NC4CC4)sc3nc2c1	-2.0	0.3	15.2*	3.3	24.0*	18.2*	14.2*	4.2*	16.5*	0.9	LXR ag=1.9;hcDAF12 ag=8.7*
c1ccc(-c2csc(CN3CCCCC3)n2)cc1	3.2	0.9*	5.3*	14.3*	19.4*	7.1*	8.2*	4.8*	18.4*	1.2	SMARCA2 act conf=8.1*;VP16 Luc act=14.9*;LXR ag=2.1;hcDAF12 ag=9.2*
CC/C=C\[C@H](O)[C@H](O)C1=C(C)C(=O)[C@]2(O1)C(=O)N[C@@](OC)(C(=O)c1ccccc1)[C@@H]2O	/	-1.1	-0.7	-1.7	-0.8	1.5	/	/	/	/
COc1cccc(NC(=O)c2ccccc2)c1	0.1	-0.6	2.5	5.2	7.8	1.9	/	/	/	/
COc1cccc2cc(C(=O)Nc3cc(C)cc(C)c3)/c(=N/NS(=O)(=O)c3ccccc3)oc12	0.6	-0.8	-0.7	-2.4	0.0	1.2	/	/	/	/
CCCC(=O)Nc1ccc2c(c1)c1ccccc1n2CC	0.9	-1.5	-0.6	0.7	-2.0	-2.8	/	/	/	/
N/C(=N\OC(=O)COc1ccc2ccccc2c1Br)c1ccccn1	0.4	0.2	2.5	2.1	10.2	2.2	/	/	/	/
Cc1ccsc1/C=N/NC(=O)Nc1ccccc1	5.2*	1.1*	5.8*	2.8	16.5*	3.9	11.3*	6.9*	17.2*	0.7
COc1ccc2[nH]c(CN3CCN(C(C)C)C(CCO)C3)c(C)c2c1 (configuration not stated)	-1.2	-0.6	0.4	-2.7	-1.1	0.1	/	/	/	/
CC(C)(C)C(=O)N1CCC(O)(CS(=O)(=O)Cc2ccc(Cl)cc2)CC1	-0.5	-1.4	-0.8	-1.9	2.5	0.4	/	/	/	/
CCCS(=O)(=O)c1nc(S(=O)(=O)c2ccc(C)cc2)c(NCCCN2CCCC2=O)s1	0.0	-1.0	0.0	-1.6	0.4	-3.0	/	/	/	/
CC1CCN(C(=O)c2ccc3ccccc3c2)CC1	0.0	-1.1	7.9*	2.3	13.6*	0.6	6.8*	3.8*	14.7*	0.4
O=c1c2c(nc3cc(-c4cccc(Cl)c4)[nH]n13)CCC2	2.0	0.6	5.5*	10.5*	14.7*	4.9	16.3*	6.7*	14.1*	1.1	SMARCA2 act conf=16.1*;VP16 Luc act=13.0*
CCOC(=O)CCn1c(=O)c2c(nc(Br)n2Cc2ccccc2)n(C)c1=O	-0.9	-1.2	0.1	2.0	2.2	-1.2	/	/	/	/
COc1ccc(C(=O)Nc2ccc3c(c2)OCCO3)c(OC)c1	1.7	0.5	9.4*	14.0*	21.8*	5.7*	13.2*	9.1*	17.4*	1.0	SMARCA2 act conf=6.9;VP16 Luc act=14.3*
CC1CCC(C(=O)NNC(=O)c2cc(-c3ccco3)[nH]n2)CC1 (configuration not stated)	-0.9	-1.6	0.4	-4.6	-0.1	-1.3	/	/	/	/
C=CCNC(=O)CN1CCC(n2c(C)nc3cc(C(F)(F)F)ccc32)CC1	-1.4	-1.2	0.3	4.3	-2.3	-2.5	/	/	/	/
O=C(O)c1cccc(N/N=C/c2ccc(-c3ccccc3)cc2)c1	-2.7	0.5	4.7*	5.5	16.0*	4.1	22.2*	10.3*	27.5*	1.2
COc1ccc(C(=O)Nc2cccc(OC)c2)cc1	0.7	1.0*	5.4*	0.0	16.0*	4.4	14.0*	-0.2	15.7*	0.8
Cc1ccc2nc(-c3ccc(NC(=O)COC(=O)c4ccc(Br)o4)cc3)sc2c1	5.7*	3.0*	6.6*	9.3*	27.5*	17.7*	9.7*	4.2*	23.9*	1.1	LXR ag=2.0;hcDAF12 ag=13.0*
Cc1cc(NC(=O)CSc2nnc(-c3ccncc3)n2Cc2ccccc2)n(-c2ccccc2)n1	-0.5	-0.4	-0.2	-3.4	0.1	-0.5	/	/	/	/
